# ± gives the standard deviation of the averaged measurements.
# Tested on: AEK1 (Tb927.3.2440)
# Assay: percent reduction in TR-FRET probe signal relative to DMSO control; higher = stronger displacement of ATP-site probe (binding)
# Settings: 1 µM; incubation time 1 h
row,SMILES,percent reduction in TR-FRET probe signal
1,COc1ccc(-c2nc(N3CCOCC3)c3sc(CN(C)c4ncc(C(=O)NO)cn4)cc3n2)cn1,-2.41 ± 5.7%
2,COc1ccc2c(Oc3ccc(NC(=O)c4c(C)n(CC(C)(C)O)n(-c5ccccc5)c4=O)nc3)ccnc2c1,0.253 ± 6.4%
3,Cn1cc(-c2[nH]c3cc(NC(=O)[C@H](N)C4CCCCC4)cc4c3c2C=NNC4=O)cn1,76.9 ± 6.5%
4,Nc1ncnc2c1c(-c1cccc(OCc3ccccc3)c1)cn2[C@H]1C[C@@H](CN2CCC2)C1,0.997 ± 12%
5,Cc1ccccc1CN1C2=NCCN2C(=O)C2=C1CCN(Cc1ccccc1)C2 [TIC10 Analogue],-7.4 ± 3.3%
6,COc1ccc(Cl)cc1NC(=O)Nc1cc(C)nc2ccccc12,-2.86 ± 7.3%
7,COc1cc2ncnc(Nc3ccc(Cl)cc3F)c2cc1OC,4.47 ± 2.8%
8,CS(=O)(=O)O.O=C(Nc1cccc(Cl)c1)Nc1ncc(CCNc2ncnc3ccsc23)s1 [SNS-314 Mesylate],0.813 ± 5%
9,O=C(c1ccc(Nc2nccc(-c3cc4ccccc4s3)n2)cc1)N1CCC(N2CCCC2)CC1 [IKK-16 (IKK Inhibitor VII)],4.07 ± 9.4%
10,Cl.O=C1NCCc2[nH]c(-c3ccncc3)cc21,11.4 ± 8.5%
11,C=CC(=O)Nc1cccc(Sc2nc(Nc3ccc(N4CCN(C)CC4)cc3)ncc2Cl)c1,3.76 ± 18%
12,Cc1c(Cn2c(C)nc3c(C(=O)O)cc(N4CCOCC4)cc32)cccc1C(F)(F)F,1.17 ± 7.4%
13,Cc1cc(O)c2c(c1)C(=O)c1cccc(O)c1C2=O [Chrysophanic Acid],6.22 ± 14%

# Source: the supplement of paper PMC10720658
